Inconclusive results are not listed. Activity calls are given as the source filed them. Calls follow the shape of the dose curve; as a rule, active = well fitted inhibition curve with a large enough effect; inconclusive = small, poorly fitted or top-dose-only effect; inactive = flat fitted curve, though single readings scatter. Peptide text beside a SMILES is read from it. * marks the point of attachment. Cbz = O=C(OCc1ccccc1)*; CH2F = FC*
System: CRL-7250
Assay: qHTS assay to identify novel small-molecules to repurpose for Merkel cell carcinoma treatment (AID 1296009); also: nearly all actives have a fitted effect of over 60% in size
Details: MCC and control cell lines, CellTiter-Glo viability, 72 h; series mostly up to 92 µM; activity change, negative = cytotoxicity: at the top concentration
Procedure, shortened: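 Viability readout: ATP luminescence (CellTiter-Glo) after 72 hr drug exposure at 37 degree celsius. Dose-response format was 8 points for NPC and 11 points for MIPE; data normalized to in-plate controls.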

SMILES	outcome
O=c1c2ccccc2nc2n1CCC2O (configuration not stated)	inactive [at 92 µM]
CC(=O)/C=C/C1(O)C(C)CC(O[C@@H]2O[C@H](CO)[C@@H](O)[C@H](O)[C@H]2O)CC1(C)C (some centres not stated)	inactive [at 17.4 µM]
C=C(COC(=O)CC(C)C)C1Cc2cc(C(C)=O)ccc2O1 (configuration not stated)	inactive
COc1cc2c(cc1O)C1(Cc3ccc4c(c3C1O)OCO4)[N+](C)([O-])CC2 (configuration not stated)	inactive
COC(=O)C1=COC(OC2OC(CO)C(O)C(O)C2O)C2C(COC(=O)/C=C/c3ccc(O)cc3)C(O)C(O)C12 (configuration not stated)	inactive [at 17.4 µM]
CO[C@H]1O[C@@H]2O[C@@]3(C)CCC4[C@H](C)CCC([C@H]1C)[C@]42OO3 (some centres not stated)	inactive
CCCC(=O)Nc1cccc(NC(=O)c2ccccc2Br)c1	inactive
CON(C)C(=O)[C@H](O)[C@H](Cc1ccccc1)NC(=O)c1cc2cc(Cl)ccc2[nH]1	inactive
CN1CCCC1Cc1c[nH]c2ccc(CCS(=O)(=O)c3ccccc3)cc12 (configuration not stated)	inactive
COC(=O)CC[C@H](NC(=O)[C@H](CC(C)C)NC(=O)OCc1ccccc1)C(=O)N[C@@H](Cc1cnc[nH]1)C(=O)N[C@@H](CC(=O)OC)C(=O)CF (Cbz-LE(OMe)HD(OMe)-CH2F)	inactive [at 9.27 µM]
C[C@H](C(=O)NC1CCCC1)N(C(=O)Cn1nnc(-c2ccc3c(c2)OCO3)n1)C1CCCCC1	inactive
CC1C(=O)CC2C3C(O)CC(C(=O)O)C12CC3(C)C (configuration not stated)	inactive
O=C(OC[C@H]1O[C@@H](Oc2ccccc2COC(=O)C2(O)C=CCCC2O)[C@H](O)[C@@H](O)[C@@H]1O)c1ccccc1 (some centres not stated)	inactive [at 17.4 µM]
CC(C)[C@](O)(c1ccc2cc(OC(F)F)c(OC(F)F)cc2c1)c1cn[nH]n1	inactive
O=C(c1ccc(C#Cc2cccc(F)c2)cn1)N1CC2CC2C1 (configuration not stated)	inactive
Cc1ccc(NC(=O)C(=O)NC2CC(C)(C)NC(C)(C)C2)cc1	inactive
C=CC1(C)CC(OC(=O)C(=C)C(O)COC(C)=O)C(C(=C)C(=O)OC)C(O)C1C(=C)CO (configuration not stated)	inactive [at 17.4 µM]
COc1cc(C)c(C(=O)OC2C(C)OC(OC3CCC(C)C4C3C=C(C)C3/C(C)=C\CC/C(C)=C/C5(C)C=C(C(=O)O)C(C)CC56OC(=O)/C(=C(\O)C34C)C6=O)C(O)C2O)c(OC)c1 (configuration not stated)	inactive [at 9.27 µM]
CCNC(=O)C1CC(F)(c2ccc(CN3CCCC3)c(F)c2)C1 (configuration not stated)	inactive
C=CC1C(OC2OC(CO)C(O)C(O)C2O)OC=C2C(=O)N3C(C(=O)O)Cc4c([nH]c5ccccc45)C3CC21 (configuration not stated)	inactive [at 17.4 µM]
O=C(Nc1ccccc1)N1CCN(Cc2ccc3ccccc3n2)CC1	inactive
CC1CC(=O)C2=C(O1)OC1(C)CCC3C(C)(C)C4OC4C(=O)C3(C)C1C2 (configuration not stated)	inactive
CC1(C)CCC(C)(C)c2cc3c(cc21)Sc1ccccc1N=C3c1ccc(C(=O)O)cc1	inactive
COc1cc2c(cc1OC)CC(=O)N(CCCNC[C@H]1Cc3cc(OC)c(OC)cc31)CC2	inactive
C=C1CCC[C@]2(C)C[C@]3(O)OC(=O)C(C)=C3C[C@@H]12	inactive
C=C(C(=O)OC)C1C(O)CC2(C)C(=O)CCC(O)(CO)C2C1O (configuration not stated)	inactive
O=C(Nc1ccc2[nH]ncc2c1)C1CCC1	inactive
